Assay outcomes deposited in PubChem BioAssay by National Center for Advancing Translational Sciences (NCATS).
Hits are enriched below; roughly 12% of the tested compounds scored in any of these assays.
Shiga inhibitor = A qHTS for Small Molecule Inhibitors of Shiga Toxin; Vero cells, Shiga toxin protein synthesis inhibition reporter; inhibition, % at 38.7 µM; 290,000 tested, 9.2% active; AID 2315, 2010; in the data active = inhibition mostly above about 28%, no sharp cut-off; inactive = mostly below about 43%; note: 0% is about no effect
Marburg entry inh = qHTS for inhibitors of binding or entry into cells for Marburg Virus | AID 540276, 2011 | 300,000 tested, 1.8% active | Marburg virus pseudotyped entry inhibition, cell reporter | Potency, µM (doses to about 37.8 µM), for the others: top-dose activity change, negative = inhibition, hits mostly inhibitors; calls by dose curve; tested in HEK293 cells; note: potency is the fitted concentration of half-maximal effect; % is set by controls: 0 for no effect and ±100 for the full control effect
Cycloheximide cs = Cycloheximide Counterscreen for Small Molecule Inhibitors of Shiga Toxin. cell reporter, cycloheximide protein synthesis inhibition counterscreen. max response, %. 300,000 tested, 12% active; in the data active = max response mostly above about 13%, no sharp cut-off; inactive = mostly below about 14%; note: read at 38.3 µM for the half of the compounds with a filed dose; 0% is about no effect
Lassa entry inh = qHTS for Inhibitors of binding or entry into cells for Lassa Virus; Lassa virus pseudotype entry inhibition, cell reporter; 300,000 tested, 1.2% active; Potency, µM (highest dose often 37.9 µM), inactives show top-dose activity change, negative = inhibition, actives largely listed as inhibitors; calls by dose curve; tested in HEK293 cells; note: potency is the fitted concentration of half-maximal effect; % is set by controls: 0 for no effect and ±100 for the full control effect; nearly all actives have a fitted effect of over 50% in size
Numbers without * were called inactive; ? = inconclusive; . = no result given; + = active, no number; [ ] = another dose, or the depositor's remark.

SMILES	Shiga inhibitor	Marburg entry inh	Cycloheximide cs	Lassa entry inh
O=C1N=C(N2CCCCC2)S/C1=C\c1ccc(Cl)cc1	.	.	1.6	.
COc1ccc2c(c1)cc1c(=O)n(CC(=O)NCCCc3ccccc3)nc(C)n12	.	-1.7%[46.1 µM]	.	.
COc1cc(NC(=O)Cn2nnc(-c3ccc(C(F)(F)F)cc3)n2)c(C(=O)O)cc1OC	.	.	.	6.1%[46.1 µM]
Cc1nnc(NC(=O)c2nc(S(=O)(=O)Cc3ccccc3C)ncc2Cl)s1	51.5*	.	43.6*	.
COc1ccc(CCCc2nnc(SCC(=O)Nc3ccc(C)cc3)o2)cc1C	.	.	.	14.4%[46.1 µM]
Cc1csc(NC(=O)c2cc3c(s2)CCCCC3)n1	1.7	?	14.8*	2.24µM*
CCc1nnc(NC(=O)c2cc(C)oc2C)s1	-21.0	4.1%[46.1 µM]	-0.8	-19.4%[46.1 µM]
CCOC(=O)c1oc2cc(C)cc(C)c2c1C	-0.9	.	-1.9	.
O=C(C1CCCCN1S(=O)(=O)c1ccccc1[N+](=O)[O-])N1CCCCC1 (stereo not given)	6.7	.	10.4	.
Cc1cc2c(s1)c1cnn(Cc3cccc(F)c3F)c(=O)c1n2C	19.3	.	9.2	.
CCOC(=O)c1cc(-c2ccc(C)cc2)n(CCC(=O)N2CCN(c3ccccn3)CC2)c1C	-9.9	20.6µM*	6.9	15.8µM*
O=C(Nc1ccc(Cl)c([N+](=O)[O-])c1)c1cnccn1	3.9	-23.6%	-0.7	1.6%
Cc1ccc(-n2c(C)cc(/C=C3/SC(=O)N(CC(=O)N4CCOCC4)C3=O)c2C)nc1	15.1	15.7%[46.1 µM]	5.5	-2.3%
Cc1ccc(C(CC(=O)c2ccco2)SCCO)cc1 (stereo not given)	71.6*	-15.3%	37.6*	?
CCOc1ccccc1N(C(=O)c1ccco1)C(C(=O)NC1CCCC1)c1cccs1 (stereo not given)	1.7	?	-1.9	-11.6%[46.1 µM]
COc1ccc(CNC(=O)/C=C/c2ccc(OCCCF)cc2)cc1	59.6	2.5%	14.2	0.2%
COc1cc(C(=O)NC(C)Cc2cccs2)cc(OC)c1OC (stereo not given)	-5.0	-12.7%[46.1 µM]	-3.3	?
O=C(CSc1ccc2nnc(-c3ccncc3)n2n1)N1CCc2ccccc21	-15.9	0.0%	-1.0	.
COc1ccc(C(=O)c2ccc(CC#N)s2)cc1	67.8*	?	23.9*	12.6%
Cc1cc(N(CCO)CCO)ccc1N=Nc1cc(F)ccc1F	117.8*	?	40.7*	18.0%
Cc1ccc(SCCC(=O)N2CCCC2)cc1	86.0*	11.5%	43.4*	?
N#Cc1nc(-c2ccccc2Cl)oc1N1CCOCC1	17.6	-4.0%	16.5*	3.3%
COc1ccc(CNc2nc(NCc3ccc(OC)cc3)c3ncn(C4CCCCC4)c3n2)cc1	36.8*	.	49.5*	.
CCn1c2ccccc2c2cc(/C=N/NC(=O)c3ccc(O)cc3)ccc21	+	7.08µM*	25.6*	5.01µM*
O=C(OCc1cc(=O)n2nc(C3CCCCC3)sc2n1)c1ccc(F)cc1	.	.	.	4.5%[46.1 µM]
SMILES	Shiga inhibitor	Marburg entry inh	Cycloheximide cs	Lassa entry inh
Cc1ccc(NC(=O)[C@@H](C)NC(=O)[C@@H]2Cc3ccccc3CN2)cc1	21.7	.	24.1*	.
C=CSc1sc(Cl)c(N2CCOCC2)c1[N+](=O)[O-]	19.6	?	14.5	?
O=c1oc(Nc2ccccc2F)nc2ccccc12	52.5*	?	33.6*	9.0%
Cn1cnc(S(=O)(=O)N2CCCC(C(=O)Nc3cccc(C#N)c3)C2)c1 (stereo not given)	.	.	.	10.7%[46.1 µM]
O=C(NCCc1ccccc1)Nc1ccc2c(c1)OCO2	155.7*	.	61.2*	.
N/C(=N\OC(=O)CC1CCCCC1)c1ccc([N+](=O)[O-])cc1	26.1	?	18.4*	5.5%
COc1ccc2cc(-c3cc(C(=O)OCC(=O)NC4CCS(=O)(=O)C4)c4ccccc4n3)ccc2c1 (stereo not given)	30.5	3.16µM*	26.1*	3.55µM*
C/C(=N/NC(=O)Cc1cccs1)c1ccco1	27.2*	13.5%	22.0*	6.0%
Cc1cccc(CSc2nc3c(sc4ccccc43)c(=O)n2CCC(=O)NC(C)C)c1	.	13.1%[46.1 µM]	.	21.9%[46.1 µM]
CC(OC(=O)c1cccc(-n2cnnn2)c1)C(=O)Nc1ccc(F)c(F)c1F (stereo not given)	.	3.0%[46.1 µM]	.	3.5%
O=[N+]([O-])c1cccc(/C=C/c2nc(C=Nc3ccc4ccccc4c3)c(O)o2)c1	-8.0	23.6%	-0.9	0.2%
CC(=O)Nc1ccc(SCC(CC(C)C)N2CCN(C)CCC2=O)cc1 (stereo not given)	6.1	.	1.7	.
COc1cccc(/C=C2\Oc3ccc(O)cc3C2=O)c1O	-6.4	?	-5.2	?
CC(CCN1CCN=C1Nc1ccccc1)c1ccccc1 (stereo not given)	-7.6	.	4.4	.
COC(=O)C1CCN(C(=O)c2sc3nc(-c4ccc(F)cc4)cn3c2C)CC1	36.6*	5.8%	16.0*	?
